Experimental findings from publication PMC12136788 are described below.

Over roughly 24,000 sequences, “enrichment r” has its median near 0.99; the highest 2% begin near 3.7. Shown is part of a subset that was picked to be rich in the highest values.

The labels stand for the following.
T1: UNK ZnF1-3 (human, UniProt Q9C0B0 31-174)
T1 sequence: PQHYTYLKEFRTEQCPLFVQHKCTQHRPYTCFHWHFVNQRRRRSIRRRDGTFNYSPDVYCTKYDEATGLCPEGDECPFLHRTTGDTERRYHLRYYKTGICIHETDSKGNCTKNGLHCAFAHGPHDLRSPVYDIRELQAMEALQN

B1: chr5:61651017:61651018:+_ENSG00000068796_ENST00000381103|hu_hu|FALSE|FALSE (ssRNA)
RNA: GGGAGUUCUACAGUCCGACGAUCCCUAUGUUCAUCAAUAGGAUCUGCUGUUGUUAAUGGUCUAUAAUCCAAACUUCCUCUAAAGUCUCUGAUCAUACACAUAAUUUCAUAAUUUGGGUUUGUAGCAUCAACGUCCUGGGCUCUCAACAGAGGAUUGAGCAUCA
B2: chrX:131339380:131339381:-_ENSMUSG00000033436_ENSMUST00000035559|mus_hu|FALSE|FALSE (ssRNA)
RNA: GGGAGUUCUACAGUCCGACGAUCACUGAGAAGUUUCUUCAACAUAUCUGGAUUUUCAGCAAAAUUCGAAAGGAUUUUCAAAAUCUCAACCUUGAUUUUUCCACCUCCCUGAGAUAGCAAACGGAAAAAGUUUGCAAUGGAAUUCAACAGAGGAUUGAGCAUCA
B3: chr8:95500983:95500984:-_ENSG00000164944_ENST00000437199|hu_hu|hu_hu_hu_mus_True|58_68 (ssRNA)
RNA: GGGAGUUCUACAGUCCGACGAUCAGAACACAUCUAUCGAGUAAAGGACCGUACAUGACGGCCUCUAACCACUGCCUCCACUAACAACUUUCCUCUCGAGCCUCCACUGCCGCUAUUUGUACUAGCCCAGGACGGUCCCAGGCCCAACAGAGGAUUGAGCAUCA
B4: 37721237_37722996_1653_CDS_ENSG00000082068_ENST00000265107|human|control|control (ssRNA)
RNA: GGGAGUUCUACAGUCCGACGAUCUGCCUUCCGCUGGGUUUUAACCACACAUAAUUUUGCUCCCCUCUGACUCUUGUUGGGGUCGUAAUAGACUUUAGCCAAUCCAUUUCCAGUUCCAACCAUGAUCUGGUUCAGCUUUGGAUGCAACAGAGGAUUGAGCAUCA
B5: 55795476_55800851_1969_CDS_ENSG00000138041_ENST00000407823|human|control|control (ssRNA)
RNA: GGGAGUUCUACAGUCCGACGAUCCCGCCUCAUAAAGCGAAGGGCACACAAGGCCAGAAAAGUGUGCUUUGAAUUCAUCAAGACCAAGACUCUUCUUAGCAAGUCCUUGUUCAUAAUAUAGUUUUUUAUGUGAUAUGUGUGAUGCAACAGAGGAUUGAGCAUCA
B6: chr19:8913615:8913616:-_ENSMUSG00000071658_ENSMUST00000096259|mus_hu|mus_mus_mus_hu_False|1_98 (ssRNA)
RNA: GGGAGUUCUACAGUCCGACGAUCAGGGUACCAAAACACCCUGCCUCAAAUGGGUGCCCCACCCAGUAGGGAGUUGCAGCUGAAAGUAUCUGAUGCAGAAGCAGUGACUAUACGAAAGGAGGCCCCUGGGGAGGGCCCGAGAUCCAACAGAGGAUUGAGCAUCA
B7: 69202206_69203042_311_CDS_ENSG00000135679_ENST00000462284|human|control|control (ssRNA)
RNA: GGGAGUUCUACAGUCCGACGAUCUGAGGUGGUUACAGCACCAUCAGUAGGUACAGACAUGUUGGUAUUGCACAUUUGCCUGCUCCUCACCAUCCGGGGUUUUCGCGCUUGGAGUCGGGGGUCCCUCAAGACUCCCCAGUUUCCCAACAGAGGAUUGAGCAUCA
B8: chr14:31337589:31337590:+_ENSMUSG00000021962_ENSMUST00000022535|mus_mus|motif|central (ssRNA)
RNA: GGGAGUUCUACAGUCCGACGAUCAAUGACCUGUAUCAUAGAAACGAAGACACUUUUCAUUCAAAGAAUAUCUCAAAAUUACGGUUGCUGAAAUAAUCAAAUUCUACAUUAAAAUAUUACCAAACACCAUUACAUGCCAUAAAACAACAGAGGAUUGAGCAUCA
B9: chr1:58468927:58468928:-_ENSMUSG00000026034_ENSMUST00000148330|mus_mus|mus_mus_mus_hu_False|38_108 (ssRNA)
RNA: GGGAGUUCUACAGUCCGACGAUCAAUCUAUAAUUACGAUGUUCAUUACCUUAGCUAUGUACUUAAUGAACCAAAUUACCCAAACAAAAUAAACAUGUUUACAAAUUAAUGUUAAGAAUUUACAAAGCUGUACAAAAUAACUUACAACAGAGGAUUGAGCAUCA
B10: chr4:40680069:40680070:+_ENSMUSG00000028410_ENSMUST00000030118|mus_hu|motif|central (ssRNA)
RNA: GGGAGUUCUACAGUCCGACGAUCAAAAUCAGAGCUUUUAUAUUUGCGUUUAUUCUUCAUUUAACUUUUUAAAACACGGCGGUAGUUUAUUAAAACAAAAACAAGAGCAAGUAGUGAGCAUAUUAUGAUUACAGUCCUUCACUCCAACAGAGGAUUGAGCAUCA
B11: chr3:41281487:41281488:+_ENSG00000168036_ENST00000349496|hu_hu|motif|central (ssRNA)
RNA: GGGAGUUCUACAGUCCGACGAUCCUACGAGAGACUUAAAAAACAGUUACUGCAAAAAAAAAAAAAAAAAAAAAAAAAGAGCGGCUUCAAAGCAAGCAAAGUCAGUACCAUUACAGAUAUUCUUAAAAAAAAAAAAAAAAAAAUCAACAGAGGAUUGAGCAUCA
B12: chr1:130270616:130270617:-_ENSMUSG00000026356_ENSMUST00000027602|mus_hu|FALSE|FALSE (ssRNA)
RNA: GGGAGUUCUACAGUCCGACGAUCGUAAUGGUAAUUAAAAGCCAUUUCAAUGUCCAAACCAACAAACUCAGUUAGAUGUCUAUGGGUAUUAGAGUCUUCCGCUCUGAAUACUGGUCCAAUAGAGAAAACCUUCUCAAAAUCAGCCAACAGAGGAUUGAGCAUCA
B13: chr1:135503150:135503151:-_ENSMUSG00000090553_ENSMUST00000166915|mus_hu|motif|central (ssRNA)
RNA: GGGAGUUCUACAGUCCGACGAUCUUCUGCAUCAUCUAAUACAAGGUUCAUAUACUCAUCAAAACCAAUGAUACAGCCUUCGGUCCGCAUAUUCACUUGCUCAUAGAGCCACACCUGAAUCCGCGAUCUCUGAAAUAAUCAUAACAACAGAGGAUUGAGCAUCA
B14: chr1:38489359:38489360:+_ENSG00000183520_ENST00000537711|hu_mus|FALSE|FALSE (ssRNA)
RNA: GGGAGUUCUACAGUCCGACGAUCAGUCAUGAUUACAAAACAGGAAGACCAAGCCAUUUGAAUUAAUAAAAUCUGAAGUUAUUACAAAAGACAGGAGGAAAAGAUAAUAAUUCUUUUCGAUACAGAAUGCUGAGGCUUAAUUUUCAACAGAGGAUUGAGCAUCA
B15: 67235911_67236031_3360_3pUTR_ENSMUSG00000036371_ENSMUST00000042990|mouse|control|control (ssRNA)
RNA: GGGAGUUCUACAGUCCGACGAUCAACAUUCAAAAAUCUUAAACAAGAAUUAUCUUACGAUAAUGAAAAAGGGAAACCAAGAAACAUAUAAAGGGGUUCCCACUUGAUUGCUUUUAUCUUUUAGGAAAUGAGCAUGAAAAUAAACAACAGAGGAUUGAGCAUCA
B16: chr1:100327937:100327938:+_ENSG00000162688_ENST00000361915|hu_hu|motif|central (ssRNA)
RNA: GGGAGUUCUACAGUCCGACGAUCUUCUUUUGCAACCCUAAGUCUGCUUUCCCAUUCAUCAAAAGGUCCCAAACACUUAGCGGAAAAUGUCUGAAGAGUAACACAGUCCAAGGGUAGCACAUGAUUAUCAGCACCAACACGUAACAACAGAGGAUUGAGCAUCA
B17: 97946324_97946444_1485_ncRNA_ENSMUSG00000021666_ENSMUST00000159321|mouse|control|control (ssRNA)
RNA: GGGAGUUCUACAGUCCGACGAUCUGAUUCUGAAAUCAUGUAAAUUAAGAUUUGUUAGGCUGUUUUUUUUUUAAAUAAACCAUCUUUUUAUUGAUUGAAUCUUUCUAUCCCUGAAUCAAACACUGAAUCUUUUAUGUGAGCAGCCAACAGAGGAUUGAGCAUCA
B18: chr5:122939345:122939346:-_ENSMUSG00000029467_ENSMUST00000031423|mus_mus|FALSE|FALSE (ssRNA)
RNA: GGGAGUUCUACAGUCCGACGAUCCUUUCUGUCCUGUCGAUACACUUUGCCCAUUUCAGGCUCAUAUUCCUUAAGAGCUUCUAUUGCAUUUUCAGCAUUUCUUUCCUGCCACACACCCACGAUUGCAUUGGCUACCAAGAUAAGCAACAGAGGAUUGAGCAUCA
B19: 116785305_116785425_2892_3pUTR_ENSMUSG00000055531_ENSMUST00000069168|mouse|control|control (ssRNA)
RNA: GGGAGUUCUACAGUCCGACGAUCAAAAAAUGAAAGAAAGGAAAAAAAAAGAAAAAAAAAUCAGCUGAUUAACUCUAAUCAAGCAUAGAUCAACAAGGUUACAGGAAUACACACACAAUUCCUUGAGCCAUGAAGACAGUGUAACAACAGAGGAUUGAGCAUCA

The experiment deals with T1, UNK ZnF1-3. Description: nsRBNS (natural sequence RNA bind-n-seq); RBNS binding buffer (assumed for nsRBNS): 25 mM Tris pH 7.5, 150 mM KCl, 3 mM MgCl2, 0.01% Triton X-100, 500 ug/ml BSA, 20 U/ml SUPERase-In, 4 C; UNK is unkempt and MSI1 is Musashi-1; names of the RNAs are library labels; protein concentration not given here; high values mean tight binding.
Molecule B1 yielded a binding signal of 1.64 enrichment R.

On to B2, for which the binding signal stood at 0.897 enrichment R.

With B3, the binding signal was 1.3 enrichment R.

On to B4, for which the binding signal was 0.501 enrichment R.

In turn, B5 returned a binding signal of 2.04 enrichment R.

B6 had a binding signal of 1.7 enrichment R.

In the case of B7, the binding signal was determined as 0.532 enrichment R.

Molecule B8 gave a binding signal of 0.998 enrichment R.

For the molecule B9, the binding signal was found to be 0.436 enrichment R.

With B10, the binding signal worked out at 1.05 enrichment R.

In turn, B11 gave a binding signal of 8.09 enrichment R.

As for B12, the binding signal was 0.771 enrichment R.

B13 registered a binding signal of 1.18 enrichment R.

Consider B14, for which the binding signal turned out to be 8.05 enrichment R.

Regarding B15, the binding signal came to 5.78 enrichment R.

B16 showed a binding signal of 1.32 enrichment R.

In turn, B17 returned a binding signal of 0.66 enrichment R.

With B18, the binding signal is 0.9 enrichment R.

With B19, the binding signal came out at 4.36 enrichment R.
